{
  "source": "PubChem BioAssay (NCI)",
  "note": "Several values for one entry are separate records, joined by “and”; a condition that tells them apart may be missing. Equal entries are not always repeated. Compounds without any hit were thinned out: in the full panel of roughly 83,000, 20% have a hit.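 How to read the values: 0–100, growth inhibition (40 = 60% inhibited); 0, no net growth; -100 to 0, cell death (-40 = 40% of starting cells died; -100 = all dead).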 Unmarked numbers belong to inactive results. Activity calls are given as the source filed them. Rule for the calls: active = growth percent below 10; inactive = the rest.",
  "data": [
    {"tested_on": "HL-60(TB) leukemia", "assay": "NCI-60 one-dose screen, 48 h (100 = growth as untreated, 0 = no growth, -100 = all killed)", "conditions": "10 µM unless noted", "values": [
      {"smiles": "COc1ccc(-c2nc(Nc3ccc(F)cc3)nc(Nc3ccc4c(c3)nc(C)n4Cc3ccccc3)n2)cc1", "growth": "-11.4% (active)"},
      {"smiles": "CN1CCN(CCOc2cc(OC3CCOCC3)c3c(Nc4c(Cl)ccc5c4OCO5)ncnc3c2)CC1", "growth": "101%"},
      {"smiles": "CN(C=O)c1ccccc1", "growth": "101%"},
      {"smiles": "Nc1nc2c(s1)CCc1cn(S(=O)(=O)c3ccccc3)cc1-2", "growth": "70.6% and 76.2%"},
      {"smiles": "CN(C)CCC(=O)Nc1ccc(-n2cc(-c3cccc(NC(=S)Nc4cccc(-c5cn(-c6ccc(NC(=O)CCN(C)C)cc6)nn5)c4)c3)nn2)cc1", "growth": "94%"},
      {"smiles": "O=C(CCC(=O)N/N=C/c1ccccc1O)N/N=C/c1ccccc1O", "growth": "7.25% (active)"},
      {"smiles": "C#CCn1c(-c2cccc(OCCCCl)c2)nc2c1c(=O)n(C)c(=O)n2C", "growth": "-15.7% (active)"},
      {"smiles": "CCN(CC)CCNC(=O)c1ccc(NCN2C(=O)NC(c3ccccc3)(c3ccccc3)C2=O)cc1", "growth": "107% and 105%"},
      {"smiles": "CCN1C(=O)N(CC)C2C1NN=c1s/c(=C\\c3cccc([N+](=O)[O-])c3)c(=O)n12", "note": "(configuration not stated)", "growth": "-37.1% (active)"},
      {"smiles": "CCn1nc(-c2ccc(C(=O)OC)cc2)nc2c(=O)n(C)c(=O)nc1-2", "growth": "132%"},
      {"smiles": "CC/C=C\\C[C@H](O)C/C=C1/C(=O)C=C[C@@H]1C/C=C\\CCCC(=O)N(C)C", "growth": "0.857% (active)"},
      {"smiles": "O=S(=O)(NCCCNc1nccc(-c2c(-c3cccc(O)c3)nc3occn23)n1)c1ccc(F)cc1", "growth": "72.3%"},
      {"smiles": "COc1cc2c(c(OC)c1OC)CCC(c1cccc(C(=O)Nc3ccc(C#N)cc3)c1)O2", "note": "(configuration not stated)", "growth": "15.2%"},
      {"smiles": "Cc1noc(C)c1C(=O)OCc1coc2ccccc2c1=O", "growth": "12.4%"},
      {"smiles": "COc1ccc2c(NCCCCCCCCNc3c4ccccc4nc4cc(OC)ccc34)c3ccccc3nc2c1", "growth": "-92.3% (active)"},
      {"smiles": "COc1cc2nc(-c3ccc(C(F)(F)F)cc3)cc(OCCN3CCCC3)c2cc1OC", "growth": "66.8%"},
      {"smiles": "CC(C)OC(=O)N1CCOCC1", "growth": "116%"},
      {"smiles": "S=c1ccc2ccccc2[nH]1", "growth": "85.3% and 97.6%"},
      {"smiles": "O=C(Nc1ccc(CN2CCc3nc4cc(O)c(O)cc4cc32)cc1)c1ccc(Cl)c(Cl)c1", "growth": "114%"},
      {"smiles": "N#C/C(=C\\c1ccc2c(c1)OCO2)n1nnc2cc(F)c(F)cc21", "growth": "38.6%"},
      {"smiles": "C=C1C(=O)O[C@H]2[C@H]1CC/C(COC(=O)/C=C/C(=O)NCc1ccc(Cn3c(=O)sn(-c4ccccc4)c3=O)cc1)=C\\CC[C@@]1(C)O[C@@H]21", "growth": "-54.7% (active)"},
      {"smiles": "COc1cc(/C=N/Nc2nc3c([nH]2)c(=O)n(C)c(=O)n3C)ccc1O", "growth": "90.7% and 103%"},
      {"smiles": "CC(C)c1c(C(=O)Nc2ccccc2)c(-c2ccccc2)c(-c2ccc(F)cc2)n1CC[C@@H]1CC=CC(=O)O1", "growth": "-27.9% (active)"},
      {"smiles": "CC1(C)OC(=O)C(=Cc2ccc(C#N)cc2)C(=O)O1", "growth": "93.3% and 88.8%"},
      {"smiles": "O=C(CSC1CCc2ccccc21)N/N=C/c1ccccc1O", "note": "(configuration not stated)", "growth": "-12% (active)"},
      {"smiles": "CCn1cc(C(=O)O)c(=O)c2cc(F)c(N3CCN(CC(=O)Nc4ccc(C(C)=O)cc4)CC3)cc21", "growth": "95.7%"},
      {"smiles": "C[N+](C)(C)c1ncnc2nc[nH]c12", "growth": "91.8%"},
      {"smiles": "CCCCCn1ncc(-c2c(O)c(O)cc3c(O)c(-c4c(C)cc5c(-c6cnn(CCCCC)n6)c(O)c(O)cc5c4O)c(C)cc23)n1", "growth": "-22.3% (active)"},
      {"smiles": "O=C1C=CC(=O)N1c1ccc2ccccc2c1", "growth": "83.9% and 88.8%"},
      {"smiles": "O=C(Nc1cccc(Cl)c1)c1cc([N+](=O)[O-])ccc1O", "growth": "44.4%"},
      {"smiles": "CNC(=O)c1c(NC(=O)c2ccc(C(F)(F)F)cc2)sc2c1CCC(=O)C2", "growth": "-16.5% (active)"},
      {"smiles": "CCOc1ccc(Nc2nc(-c3c(C)nc4ncccn34)cs2)cc1", "growth": "-34.1% (active)"},
      {"smiles": "COC(=O)c1ccccc1Cl", "growth": "97.3%"},
      {"smiles": "Nc1c(C(=O)Nc2cccc3ccccc23)sc2nc3c(cc12)COCC3", "growth": "-4.22% (active)"},
      {"smiles": "COc1ccc(C(=O)/C=C/c2c[n+](=O)c3ccc(F)cc3n2[O-])cc1", "growth": "83.3%"},
      {"smiles": "O=C1N/C(=N\\c2nnc(-c3ccc(O)cc3)s2)S/C1=C\\c1ccccc1O", "growth": "104%"},
      {"smiles": "C=C(C)[C@@H]1CC[C@]2(C(=O)OCCCC[P+](c3ccccc3)(c3ccccc3)c3ccccc3)CC[C@]3(C)[C@H](CC[C@@H]4[C@@]5(C)CC[C@H](OC(=O)C(Cl)Cl)C(C)(C)[C@@H]5CC[C@]43C)[C@@H]12", "growth": "-49.9% (active)"}
    ]}
  ]
}
